Sampled rows, rich in hits. Any-hit rate of the full collection: about 0.67%.
ugtP null kill = growth inhibition of ugtP-null S. aureus, primary screen, RN4220 ugtP deletion, OD600; 330,000 compounds, 0.54% hits; 16 h; growth inhibition, % (test concentration not listed); in the data active = growth inhibition above about 68%;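 also: plate controls were untreated wells for no effect and antibiotic for full effect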
Sa RN4220 lethal = growth inhibition of S. aureus RN4220, primary screen, OD600. 16 h. inhibition, % (test concentration not listed). 330,000 compounds, 0.33% hits; in the data active = inhibition above about 85%;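 also: plate controls were untreated cells for no effect and reference antibiotic for full effect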
TcdB GH inh = TcdB glycohydrolase inhibitors, primary screen, biochemical, single point, plate reader; inhibition, % at 9.99 µM; TcdB glycohydrolase enzymatic assay; 350,000 compounds, 0.24% hits; Toxin B (Clostridioides difficile), P18177; in the data active = inhibition above about 10%
Vc quorum ag-1 = inducers of Vibrio cholerae quorum light production without autoinducers, primary screen, BH1578 luxS cqsA deficient, single point | activation, % at 18.7 µM | V. cholerae BH1578 lux reporter, luminescence, 6 h | 350,000 compounds, 0.16% hits; in the data active = activation mostly above about 9.7%, no sharp cut-off
Vc quorum ag-2 = V. cholerae lux activation without autoinducers – BH1578 luxS cqsA deficient, cherry-pick, plate reader, dose response; shares compounds with Vc quorum ag-1; V. cholerae BH1578 lux reporter, luminescence, 6 h; activation, % at 50 µM; 620 tested, under 10 active; AID 602243, 2012; call rule not given here
* = called active by the depositor.

Screening COc1cc(C=CC(=O)O)cc(OC)c1OC returned ugtP null kill 2.7 and Sa RN4220 lethal 5.2.
O=C(c1ccccc1)N1CCC(c2nc(-c3ccc(S(=O)(=O)N4CCOCC4)cc3)no2)CC1 was read as Vc quorum ag-1 6.6 and Vc quorum ag-2 0.7.
Cc1cc(C=C2C(=O)c3ccccc3C2=O)c(C)n1-c1cccc(C(=O)O)c1 was read as ugtP null kill -18.0, Sa RN4220 lethal 8.3, TcdB GH inh 1.9 and Vc quorum ag-1 inactive.
`C=C(C)COc1ccc(-c2ncncc2Oc2ccc(OC)cc2)c(O)c1` gave ugtP null kill 43.8, Sa RN4220 lethal -2.4, Vc quorum ag-1 25.0* and Vc quorum ag-2 0.2.
Screening Cc1ccc(OCC(=O)OCCN2C(=O)c3ccccc3C2=O)cc1C returned TcdB GH inh -0.1 and Vc quorum ag-1 0.3.
For COc1ccc(Cc2nnc(NC(=O)C3CC(=O)N(c4ccccc4C)C3)s2)cc1OC (stereo not given) the results were ugtP null kill 4.0, Sa RN4220 lethal 5.5, TcdB GH inh -0.7, Vc quorum ag-1 9.3 and Vc quorum ag-2 0.8.
Cc1nn(-c2ccccc2)c(N2CCCC2)c1C=NNC(=S)Nc1ccccc1F was read as ugtP null kill 24.0 and Sa RN4220 lethal 6.4.
O=C(c1ccco1)N1CCN(c2nc(C3CC3)nc3c2nnn3Cc2ccccc2Cl)CC1 was read as ugtP null kill 14.9, Sa RN4220 lethal -5.7 and Vc quorum ag-1 0.7.
`Cn1c(C(=O)NC2CCCCCC2)cc2c(=O)n(C)c3ccccc3c21` gave ugtP null kill 10.0, Sa RN4220 lethal 3.8, TcdB GH inh 0.9 and Vc quorum ag-1 0.6.
Screening COc1cccc(C2Oc3ccc(OC)cc3C(=O)C2OC(=O)Nc2cc(OC)c(OC)c(OC)c2)c1 (stereo not given) returned ugtP null kill -1.2 and Sa RN4220 lethal -2.5.
For CC(C)(C)c1nc(N2CCN(C(=O)c3ccco3)CC2)c2nnn(Cc3ccccc3)c2n1 the results were ugtP null kill 68.4, Sa RN4220 lethal -9.7, Vc quorum ag-1 16.7* and Vc quorum ag-2 0.1.
For O=C1CCCC(=NNC(=O)c2ccc(NS(=O)(=O)c3ccc(Br)cc3)cc2)C1 the results were ugtP null kill -3.9 and Sa RN4220 lethal 4.1.
`CCN(CC(=O)Nc1c(F)cccc1F)C(=O)c1ccc(C)c(S(=O)(=O)N2CCCCC2)c1` gave ugtP null kill 1.8, Sa RN4220 lethal -2.3, Vc quorum ag-1 1.8 and Vc quorum ag-2 0.2.
For COc1cccc(NN=C(C#N)S(=O)(=O)C(C)(C)C)c1 the results were ugtP null kill 1.9 and Sa RN4220 lethal 4.7.
Screening O=C(N/N=C1\C(=O)c2cccc3cccc1c23)c1ccc(O)cc1 returned ugtP null kill 1.4, Sa RN4220 lethal -18.9, TcdB GH inh 0.0 and Vc quorum ag-1 inactive.
Screening Cc1ccc(S(=O)(=O)N2C(c3ccc(Cl)cc3)CC=C(C(=O)O)C2c2ccc(F)cc2)cc1 (stereo not given) returned ugtP null kill 93.4* and Sa RN4220 lethal 19.1.
O=C(COC(=O)c1ccc(Br)cc1)NC1CCCC1 was read as ugtP null kill 6.8, Sa RN4220 lethal 2.5, TcdB GH inh -3.9, Vc quorum ag-1 131.4* and Vc quorum ag-2 58.0.
`CC(=NNC(=O)c1ccc(NC(=O)c2ccc(F)cc2)cc1)c1ccccc1` gave ugtP null kill -1.0 and Sa RN4220 lethal -0.6.
For CCOC(=O)CSc1nc(C)cc(C)c1C#N the results were ugtP null kill -0.7, Sa RN4220 lethal 5.9, Vc quorum ag-1 16.7* and Vc quorum ag-2 0.0.
`O=C(CCN1C(=O)c2ccccc2C1=O)N1CCN(C2c3ccccc3-c3ccccc32)CC1` gave ugtP null kill -17.7, Sa RN4220 lethal 4.3, Vc quorum ag-1 13.3 and Vc quorum ag-2 2.4.
Screening CC(C)NC(=O)c1ccc(-c2cccc(C(F)(F)F)c2)o1 returned ugtP null kill -2.3, Sa RN4220 lethal 1.0, Vc quorum ag-1 33.3* and Vc quorum ag-2 0.2.
